# Target: DCX
# Assay: pooled miR-30 sensor sort-seq; sequence = guide strand
# Details: shRNA
# Note: reference of the scale not given here.
row,Sequence,sensor-assay potency score (higher = more potent)
1,TTTCTGGCTATAACTATTCTAA,-0.801
2,TTCGGTAGAAGCTACAGTGGGC,0.324
3,TATTCATCTTGTTTTCTCCTGG,0.366
4,TTGGGATTGACATTCTTGGTGT,0.0923
5,TCAATTATTAGTATTTAGCTGA,0.00518
6,TTGTATACAAGTCATAAGGGAT,-0.914
7,TTAAAGAACTTACCACACGTGG,-0.728
8,TACAAGGTGACTTCTGTTGTGC,0.124
9,TAGAGTTTTTTGACAACCCCGG,-0.351
10,TTGAATGCTGCGAATCTTCAGC,-0.1
11,TTAACACCTACAATCTGGCTTC,0.157
12,TACAACTGTAAGACAACTGGGA,0.406
13,TTTATTTCCATAGCAAACTGGA,-0.272
14,AATGACATTACACACATCTTGC,-0.654
15,TTTCATTTAAATCAACTCCGAT,-0.0704
16,TTACTTGTGACTGTGGAGGAGA,-0.0876
17,TCTAGTAGTACATATACCGCAA,0.223
18,TAAATTAACACCTACAATCTGG,-0.105

# Target: DDAH1
# Assay: as above
# Details: shRNA
row,Sequence,sensor-assay potency score (higher = more potent)
1,TTAGATATATACAGTTTGCTGC,-0.536
2,TAAAGTTGCATTTTCATCTTTC,0.237
3,TTCATCTTTCATCTCTACTATA,-1.1
4,TAAAACATCTCCGCCATCTAAA,-0.943
5,TTGCATGATCTTAAGGGCCTTC,-0.108
6,TTTCTGGATACTCTTCCGGGGT,-1.06
7,TTTCATCTCTACTATATTGAGC,-0.645
8,TACAGTTTGCTGCTATGTCATC,-1.54
9,TAAACCTTTGCACTTTCTGGAT,-0.647
10,TACTATATTGAGCTGAAGTTTT,-1.16
11,TTAATTAAAACTGAGCAGCAGG,-0.0699
12,ATCTCTACTATATTGAGCTGAA,-0.824

# Target: DDB2
# Assay: as above
# Details: shRNA
row,Sequence,sensor-assay potency score (higher = more potent)
1,TTTGCCGTCCATGTTCAGCAGG,-0.642
2,TAAAGTCTTGCAGCCTAGTTGT,-0.222
3,TAATACAATCTCGGAGGTCTTC,-0.478
4,TCTGAGTCACATCTTCTGCTAG,-0.241
5,TCGAACACGTCGATCGTCCTCA,-0.285
6,TTGATGGTGTCTGAGCTGGCAA,-1.17
7,TCCATCGAACACGTCGATCGTC,-0.818
8,TACAACTTTTGAAATTAGGATC,-0.816
9,TGAGTTTCCATCGAACACGTCG,0.1
10,TGACACATCATCTTCCCTGAGT,0.0365
